# Activity calls are given as the source filed them. Unless noted, no stated cut-off is given here; in the data, active means inhibition above about 80%; inactive means the rest.
# How the values were obtained:
# [1] = sensitizers of A549 cells to miR-34 induction, primary screen, imaging, A549 dox-inducible miR-34, nuclei and caspase counts (AID 1347080;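 active means compounds whose cell count with miR-34 switched on is under 0.7 times the count with it off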); conditions: A549 miR-34 inducible, Hoechst nuclei count, 48 h
# [2] = survival rescue of mitochondrial mutant cells in low glucose, primary screen, MELAS cybrids, Rieske KO mouse fibroblasts, CellTiter-Glo (AID 1508586;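 active means mean z-score across replicates of 1.96 or higher in either the MELAS or the Rieske mutant cell line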;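 further: z relative to plate mean and SD of compound and empty wells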)
# [3] = LFS_MB_P medulloblastoma growth inhibition, cell-based, chromothripsis tumors, cisplatin or BGB combos (AID 1671449); conditions: LFS_MB_P medulloblastoma cells;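 further: cells exposed for 96 hours; 0% = vehicle DMSO and 100% = killing by high DMSO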
# [4] = HDN33 neuroblastoma growth inhibition, cell-based, chromothripsis tumors, cisplatin or BGB combos (AID 1671450); conditions: HDN33 neuroblastoma cells, stronger effect = higher value;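 further: cells exposed to compound for four days; 0% = vehicle DMSO and 100% = cell killing by high DMSO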
# [5] = ICB984 medulloblastoma cell growth inhibition, synergistic combos for chromothripsis tumors, cisplatin or BGB combos (AID 1671451; call rule not given here;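 further: cells exposed for 96 hours before readout; 0% = vehicle DMSO and 100% = killing by high DMSO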); conditions: ICB984 medulloblastoma cells, drug combinations, stronger effect = higher value
# [6] = LFS_MB_1R medulloblastoma cell growth inhibition, synergistic combos for chromothripsis tumors, cisplatin or BGB combos (AID 1671452); conditions: LFS_MB_1R medulloblastoma cells, stronger effect = higher value;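 further: cells exposed for 96 hours before readout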
# [7] = HTB85 osteosarcoma cell growth inhibition, synergistic combos for chromothripsis tumors, BGB or cisplatin IC20 combos (AID 1671453); conditions: HTB85 osteosarcoma cells, drug combinations, stronger effect = higher value;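 further: cells exposed for 96 hours before readout; 0% = vehicle DMSO and 100% = high DMSO killing control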
# [8] = CRL2098 osteosarcoma cell growth inhibition, synergistic combos for chromothripsis tumors, BGB or cisplatin IC20 combos (AID 1671454); conditions: CRL2098 osteosarcoma cells, drug combinations, stronger effect = higher value;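 further: cells exposed for 96 h before readout; 0% = vehicle DMSO and 100% = killing by high DMSO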
# [9] = HD-MB03 medulloblastoma cell growth inhibition, synergistic combos for chromothripsis tumors, BGB or cisplatin IC20 combos (AID 1671455; in the data active means inhibition above about 83%;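 further: 0% = vehicle DMSO and 100% = high DMSO as cytotoxic control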); conditions: HD-MB03 medulloblastoma cells, stronger effect = higher value
# [10] = UWB1.289 ovarian carcinoma cell growth inhibition, synergistic combos for chromothripsis tumors, BGB or cisplatin combos (AID 1671456); conditions: UWB1.289 ovarian carcinoma cells, stronger effect = higher value;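 further: cells exposed to compound for four days; 0% = vehicle DMSO and 100% = killing by high DMSO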
# [11] = LFS_MB_2R medulloblastoma cell growth inhibition, synergistic combos for chromothripsis tumors, cisplatin combos (AID 1671457); conditions: LFS_MB_2R medulloblastoma cells, stronger effect = higher value;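 further: cells exposed to compound for four days before readout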
# [12] = MDA-MB-436 breast carcinoma cell growth inhibition, synergistic combos for chromothripsis tumors, BGB or cisplatin combos (AID 1671458; call rule not given here;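 further: cells exposed for 96 hours; 0% = vehicle DMSO and 100% = killing by high DMSO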); conditions: MDA-MB-436 breast carcinoma growth inhibition, drug combinations, stronger effect = higher value
# [13] = UWB1.289_BRCA1 ovarian cancer growth, cell-based, BGB or cisplatin combinations (AID 1671459); conditions: UWB1.289 BRCA1 ovarian carcinoma, drug combinations, stronger effect = higher value
# [14] = human astrocyte viability loss, single and combined drugs, cytotoxicity control for chromothriptic childhood tumor combination screen, cell-based, BGB or cisplatin IC20 combos (AID 1671460); conditions: Human astrocytes, drug combinations, stronger effect = higher value;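 further: cells exposed to compounds for 96 hours before viability readout; 0% = vehicle and 100% = killing control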
# [15] = growth inhibition of BT084 medulloblastoma cells, cell-based, ICGC_MB145, cisplatin and BGB IC40 combos (AID 1671461); conditions: drug combinations, stronger effect = higher value;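 further: cells exposed to drugs for 96 hours; 0% = vehicle DMSO and 100% = high DMSO full killing control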
# [16] = growth inhibition of RCMB18 medulloblastoma cells, cell-based, cisplatin and BGB IC40 combos (AID 1671462); conditions: stronger effect = higher value;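 further: cells exposed to compound for four days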
# [17] = growth inhibition of CRL1545 osteosarcoma cells, cell-based, cisplatin and BGB IC20 combos (AID 1671464); conditions: stronger effect = higher value;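 further: cells exposed to compound for 96 hours before readout; 0% = vehicle DMSO and 100% = high DMSO killing control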
# [18] = stronger effect = lower value, cell number ratio, induced over uninduced
# [19] = measured here: relative caspase fold change +Dox/-Dox
# [20] = measured here: total cells with miR-34 induction, stronger effect = lower value
# [21] = measured here: total cells without miR-34 induction
# [22] = MELAS cybrid survival, CellTiter-Glo 48 h, stronger effect = higher value
# [23] = Rieske KO mouse fibroblast survival, CellTiter-Glo 72 h
# [24] = at 0.5 µM, stronger effect = higher value
# [25] = measured here: combination with BGB IC20, at 0.005 µM
# [26] = measured here: combination with BGB IC40, at 0.005 µM
# [27] = measured here: combination with BGB IC40, at 0.05 µM
# [28] = measured here: combination with cisplatin, at 0.5 µM, stronger effect = higher value
# [29] = measured here: combination with cisplatin, at 5 µM, stronger effect = higher value
# [30] = measured here: with BGB IC20 combination, at 0.5 µM
# [31] = measured here: with cisplatin IC20 combination, at 0.5 µM
# [32] = measured here: 5 uM single agent, at 5 µM
# [33] = measured here: combination with cisplatin, at 0.5 µM
# [34] = measured here: combination with cisplatin, at 5 µM
# [35] = measured here: with BGB IC20, at 0.5 µM
# [36] = measured here: with BGB IC20, at 5 µM
# [37] = measured here: with cisplatin IC20, at 0.5 µM
# [38] = measured here: with cisplatin IC20, at 5 µM
# [39] = measured here: combination with BGB at IC20, at 0.5 µM
# [40] = measured here: combination with cisplatin at IC20, at 0.5 µM
# [41] = measured here: combo with BGB at IC20, at 0.5 µM
# [42] = measured here: combo with cisplatin at IC20, at 0.5 µM
# [43] = measured here: inhibition with BGB combination, at 0.05 µM
# [44] = measured here: inhibition with cisplatin combination, at 0.05 µM
# [45] = measured here: BGB combination, at 0.5 µM
# [46] = measured here: BGB combination, at 5 µM
# [47] = measured here: cisplatin combination, at 0.5 µM
# [48] = measured here: cisplatin combination, at 5 µM
# [49] = BGB combination, concentration series, at 5 µM
# [50] = cisplatin combination, concentration series, at 5 µM
# [51] = measured here: combo with BGB IC20, at 0.5 µM
# [52] = measured here: combo with cisplatin IC20, at 0.5 µM
compound,measurement,setting,value
CC1CN(c2c(F)c(N)c3c(=O)c(C(=O)O)cn(C4CC4)c3c2F)CC(C)N1 (centres undefined),fold change,[1]; [18],0.949 (inactive)
same,fold change,[1]; [19],1.47
same,cell count,[1]; [20],8380
same,cell count,[1]; [21],8840
same,z-score,[2]; [22],-0.385 (inactive)
same,z-score,[2]; [23],0.474
same,inhibition,[3]; [24],-8.35% (inactive)
same,inhibition,[3]; [25],-4.46%
same,inhibition,[3]; [26],-31.5%
same,inhibition,[3]; [27],-15.2%
same,inhibition,[3]; [28],-6.19%
same,inhibition,[3]; [29],-16.6%
same,inhibition,"[4]; BGB combo, at 5 µM",12%
same,inhibition,[4]; at 0.5 µM,-0.91% (inactive)
same,inhibition,"[4]; cisplatin combo, at 5 µM",-6.01%
same,inhibition,[4]; [30],11.5%
same,inhibition,[4]; [31],-1.5%
same,inhibition,"[4]; single agent, at 5 µM",6.32%
same,inhibition,"[5]; BGB IC20 combo, at 0.005 µM",-1.67%
same,inhibition,"[5]; BGB IC40 combo, at 0.005 µM",11%
same,inhibition,"[5]; BGB IC40 combo, at 0.05 µM",-1.88%
same,inhibition,[5]; at 0.5 µM,7.87% (inactive)
same,inhibition,"[5]; cisplatin combo, at 0.05 µM",-1.88%
same,inhibition,"[5]; cisplatin combo, at 0.5 µM",11.3%
same,inhibition,"[5]; cisplatin combo, at 5 µM",13.8%
same,inhibition,[5]; [32],-29.6%
same,inhibition,[6]; at 0.5 µM,-11.6% (inactive)
same,inhibition,[6]; [27],17.7%
same,inhibition,[6]; [33],-11.6%
same,inhibition,[6]; [34],6.53%
same,inhibition,[7]; at 0.5 µM,-1.44% (inactive)
same,inhibition,[7]; [35],-7.64%
same,inhibition,[7]; [36],3.84%
same,inhibition,[7]; [37],-9.9%
same,inhibition,[7]; [38],-0.774%
same,inhibition,"[7]; single agent, at 5 µM",7.58%
same,inhibition,[8]; at 0.5 µM,10.8% (inactive)
same,inhibition,[8]; [39],-2.31%
same,inhibition,[8]; [40],38.8%
same,inhibition,[9]; at 0.5 µM,-2.01% (inactive)
same,inhibition,[9]; [41],-4.41%
same,inhibition,[9]; [42],2.33%
same,inhibition,[10]; at 0.5 µM,8.04% (inactive)
same,inhibition,[10]; [43],0.724%
same,inhibition,[10]; [44],-2.03%
same,inhibition,[11]; at 0.5 µM,-6.3% (inactive)
same,inhibition,[11]; [33],-7.26%
same,inhibition,[11]; [34],2.01%
same,inhibition,[12]; at 0.5 µM,-9.1% (inactive)
same,inhibition,[12]; [45],-2.77%
same,inhibition,[12]; [46],-17.3%
same,inhibition,[12]; [47],-22.6%
same,inhibition,[12]; [48],-5.2%
same,inhibition,[13]; [49],10.9%
same,inhibition,[13]; at 0.5 µM,7.45% (inactive)
same,inhibition,[13]; [50],7.13%
same,inhibition,[14]; at 0.5 µM,-1.22% (inactive)
same,inhibition,[14]; [51],2.7%
same,inhibition,[14]; [52],-10.7%
same,inhibition,[15]; at 0.5 µM,-22.6% (inactive)
same,inhibition,"[15]; cisplatin combination, at 0.5 µM",-28.7%
same,inhibition,"[15]; cisplatin combination, at 5 µM",-70.7%
same,inhibition,"[15]; measured here: BGB IC40 combination 0.05 uM, at 0.05 µM",2.3%
same,inhibition,"[15]; single agent, at 5 µM",-7.96%
same,inhibition,[16]; at 0.5 µM,-6.55% (inactive)
same,inhibition,"[16]; cisplatin combo, at 5 µM",2%
same,inhibition,"[16]; measured here: BGB IC40 combination, at 0.05 µM",11.2%
same,inhibition,[16]; [33],-22.2%
same,inhibition,"[16]; single agent, at 5 µM",-18.8%
same,inhibition,[17]; at 0.5 µM,-2.34% (inactive)
same,inhibition,[17]; [30],14.7%
same,inhibition,[17]; [31],-10.9%
same,inhibition,"[17]; single agent, at 0.05 µM",39.2%
same,inhibition,"[17]; single agent, at 5 µM",26.7%
Nc1ncn(C2OC(CO)C(O)C2O)c(=O)n1 (centres undefined),fold change,[1]; [18],0.707 (inactive)
same,fold change,[1]; [19],0.203
same,cell count,[1]; [20],2140
same,cell count,[1]; [21],3020
same,z-score,[2]; [22],-0.256 (inactive)
same,z-score,[2]; [23],0.025
same,inhibition,[3]; [24],-5.82% (inactive)
same,inhibition,[3]; [25],12.2%
same,inhibition,[3]; [26],6.88%
same,inhibition,[3]; [27],-0.515%
same,inhibition,[3]; [28],-8.35%
same,inhibition,[3]; [29],15.6%
same,inhibition,"[4]; BGB combo, at 5 µM",35.3%
same,inhibition,[4]; at 0.5 µM,3.8% (inactive)
same,inhibition,"[4]; cisplatin combo, at 5 µM",38.5%
same,inhibition,[4]; [30],-3.13%
same,inhibition,[4]; [31],6.68%
same,inhibition,"[4]; single agent, at 5 µM",47.8%
same,inhibition,"[5]; BGB IC20 combo, at 0.005 µM",3.99%
same,inhibition,"[5]; BGB IC40 combo, at 0.005 µM",-4.47%
same,inhibition,"[5]; BGB IC40 combo, at 0.05 µM",64.1%
same,inhibition,[5]; at 0.5 µM,-14.1% (inactive)
same,inhibition,"[5]; cisplatin combo, at 0.05 µM",62.8%
same,inhibition,"[5]; cisplatin combo, at 0.5 µM",-8.65%
same,inhibition,"[5]; cisplatin combo, at 5 µM",-9.29%
same,inhibition,[5]; [32],-4.38%
same,inhibition,[6]; at 0.5 µM,1.69% (inactive)
same,inhibition,[6]; [27],-18.7%
same,inhibition,[6]; [33],-16%
same,inhibition,[6]; [34],-12%
same,inhibition,[7]; at 0.5 µM,-6.96% (inactive)
same,inhibition,[7]; [35],-12.6%
same,inhibition,[7]; [36],18.2%
same,inhibition,[7]; [37],-13.1%
same,inhibition,[7]; [38],4.48%
same,inhibition,"[7]; single agent, at 5 µM",30.1%
same,inhibition,[8]; at 0.5 µM,-21% (inactive)
same,inhibition,[8]; [39],-8.95%
same,inhibition,[8]; [40],-58.6%
same,inhibition,[9]; at 0.5 µM,2.06% (inactive)
same,inhibition,[9]; [41],4.05%
same,inhibition,[9]; [42],0.735%
same,inhibition,[10]; at 0.5 µM,18.4% (inactive)
same,inhibition,[10]; [43],8.02%
same,inhibition,[10]; [44],-5.92%
same,inhibition,[11]; at 0.5 µM,-0.31% (inactive)
same,inhibition,[11]; [33],-2.9%
same,inhibition,[11]; [34],21.8%
same,inhibition,[12]; at 0.5 µM,12.3% (inactive)
same,inhibition,[12]; [45],18%
same,inhibition,[12]; [46],23.9%
same,inhibition,[12]; [47],0.452%
same,inhibition,[12]; [48],23.8%
same,inhibition,[13]; [49],63.4%
same,inhibition,[13]; at 0.5 µM,20.7% (inactive)
same,inhibition,[13]; [50],51%
same,inhibition,[14]; at 0.5 µM,13.2% (inactive)
same,inhibition,[14]; [51],17.7%
same,inhibition,[14]; [52],11.2%
same,inhibition,[15]; at 0.5 µM,10.9% (inactive)

# From PubChem BioAssay
